About 2,000 (36%) of roughly 5,500 compounds were called active. Another 18% or so got no clear call; they are omitted. Rule as the data show it: active = normalized growth mostly below about 0.91 (no sharp cut-off); inconclusive = no clear call, values can overlap the other calls; inactive = mostly above about 0.92. Some of the results follow.
Experiment: chemical genetic growth profiling, strain panel (AID 1159580);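 also: tested at 20 µM; growth read once vehicle control cultures reached saturation at 30 °C; 1 = growth at the plate median or of vehicle wells; lower values mean less growth of the strain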
Conditions: S. cerevisiae deletion strains, growth OD
[1] = locus YHR030C, strain SLT2, hits give low values
[2] = locus YJL095W, strain BCK1, hits give low values

Measured: normalized growth

COc1ccc(-c2coc3c(OC)c(OC)cc(OC)c3c2=O)cc1
inactive: locus YAL013W, strain DEP1, hits give low values 0.977 | locus YBR021W, strain FUR4, hits give low values 0.875 | locus YBR229C, strain ROT2, hits give low values 0.998 | locus YCL029C, strain bik1, hits give low values 1 | locus YDL035C, strain GPR1, hits give low values 0.985 | locus YDL074C, strain BRE1, hits give low values 0.961 | locus YDL101C, strain DUN1, hits give low values 0.993 | locus YDL185W, strain tfp1, hits give low values 0.992 | locus YDL192W, strain arf1, hits give low values 0.991 | locus YDR101C, strain arx1, hits give low values 0.983 | locus YDR150W, strain NUM1, hits give low values 0.991 | locus YDR162C, strain NBP2, hits give low values 0.893 | locus YDR318W, strain mcm21, hits give low values 0.978 | locus YDR388W, hits give low values 1.01 | locus YDR502C, strain sam2, hits give low values 0.982 | locus YEL061C, strain CIN8, hits give low values 1 | locus YER110C, hits give low values 0.995 | locus YER155C, strain BEM2, hits give low values 0.998 | locus YER167W, strain BCK2, hits give low values 0.977 | locus YGL078C, strain dbp3, hits give low values 1 | locus YGL086W, strain mad1, hits give low values 0.974 | locus YGL248W, strain PDE1, hits give low values 0.979 | locus YGR078C, strain PAC10, hits give low values 0.94 | locus YGR135W, strain pre9, hits give low values 0.969 | locus YGR252W, strain gcn5, hits give low values 0.848 | [1] 0.997 | locus YHR079C, strain IRE1 (second series), hits give low values 0.993 | locus YHR094C, strain hxt1, hits give low values 0.996 | locus YHR129C, strain ARP1, hits give low values 0.995 | locus YHR200W, strain rpn10, hits give low values 0.985 | locus YIL066C, strain RNR3, hits give low values 0.951 | locus YIL073C, strain SPO22, hits give low values 0.973 | locus YIL125W, strain kgd1, hits give low values 0.992 | locus YIR030C, strain dcg1, hits give low values 1.01 | [2] 0.899 | locus YJL134W, strain LCB3, hits give low values 1 | locus YJL168C, strain set2, hits give low values 0.995 | locus YJL187C, strain SWE1 (second series), hits give low values 0.971 | locus YJR043C, strain POL32, hits give low values 0.964 | locus YJR075W, strain HOC1, hits give low values 0.974 | locus YKL009W, strain mrt4, hits give low values 0.981 | locus YKL068W, hits give low values 1.02 | locus YKL085W, strain MDH1 (second series), hits give low values 0.993 | locus YKL085W, strain MDH1, hits give low values 0.993 | locus YKL190W, strain CNB1, hits give low values 0.986 | locus YKR001C, strain vps1, hits give low values 0.903 | locus YLR039C, strain RIC1, hits give low values 0.928 | locus YLR058C, strain SHM2, hits give low values 0.983 | locus YLR102C, strain apc9, hits give low values 0.993 | locus YLR262C, strain YPT6, hits give low values 0.904 | locus YLR268W, strain sec22, hits give low values 0.952 | locus YLR330W, strain CHS5, hits give low values 1 | locus YLR342W, strain FKS1 (second series), hits give low values 0.924 | locus YLR371W, strain rom2, hits give low values 0.993 | locus YLR418C, strain cdc73, hits give low values 0.884 | locus YML016C, strain PPZ1, hits give low values 1 | locus YML032C, strain rad52, hits give low values 0.999 | locus YML124C, strain tub3, hits give low values 0.994 | locus YMR078C, strain ctf18, hits give low values 1.01 | locus YMR223W, strain ubp8, hits give low values 0.994 | locus YMR307W, strain GAS1, hits give low values 0.83 | locus YNL067W, strain RPL9B, hits give low values 0.964 | locus YNL128W, strain TEP1, hits give low values 0.998 | locus YNL153C, strain GIM3, hits give low values 0.978 | locus YNL233W, strain BNI4, hits give low values 0.914 | locus YNL250W, strain rad50, hits give low values 1.02 | locus YNL271C, strain bni1, hits give low values 1 | locus YNL298W, strain CLA4, hits give low values 1.01 | locus YNL307C, strain MCK1, hits give low values 0.968 | locus YNL322C, strain KRE1, hits give low values 0.985 | locus YNR052C, strain pop2, hits give low values 1.02 | locus YOL012C, strain htz1 1.15 | locus YOL147C, strain pex11, hits give low values 0.982 | locus YOR061W, strain CKA2, hits give low values 0.998 | locus YOR069W, strain VPS5, hits give low values 1.01 | locus YOR136W, strain idh2, hits give low values 0.987 | locus YOR144C, strain elg1, hits give low values 0.991 | locus YOR184W, strain ser1, hits give low values 0.938 | locus YOR316C, strain cot1, hits give low values 0.999 | locus YPL055C, strain LGE1, hits give low values 0.904 | locus YPL241C, strain CIN2, hits give low values 0.995 | locus YPR119W, strain clb2, hits give low values 0.987 | locus YPR141C, strain kar3, hits give low values 1 | locus YPR163C, strain tif3, hits give low values 0.985 | locus YPR167C, strain met16, hits give low values 0.985 | strain wtn01, hits give low values 0.972

COc1ccc(-c2coc3c(O)c(O)c(OC)cc3c2=O)cc1
inactive: [1] 0.96 | locus YHR079C, strain IRE1, hits give low values 0.969 | [2] 0.955 | locus YJR066W, strain TOR1, hits give low values 0.912 | locus YLR113W, strain HOG1, hits give low values 0.955 | locus YNL183C, strain NPR1, hits give low values 0.888 | locus YOR231W, strain MKK1, hits give low values 0.971 | locus YPL256C, strain CLN2, hits give low values 0.953

Source: PubChem BioAssay AID1159580 (chemical genetic matrix, 2015)
